In experiment [1] the target is Luciferin 4-monooxygenase (Photinus pyralis) (UniProt P08659). In words: qHTS assay to identify small molecule inhibitors of firefly luciferase (AID 1224835). Further: nearly all actives have a fitted effect of over 25% in size. Further: potency means the concentration at half of the fitted maximal effect. The gist of the method:
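Quantitative HTS format; KM concentrations of both substrates. Purified P. pyralis FLuc activity quantified from luminescence images.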
In general terms: In qHTS, concentration-response curves come from the screen itself.

The nature of experiment [2]: qHTS assay to identify small molecule agonists of the constitutive androstane receptor (CAR) signaling pathway - cell viability counter screen (AID 1224836). Further: nearly all actives have a fitted effect of over 45% in size. The gist of the method: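 Fluorescence from CellTiter-Fluor indicates live cells after 23 h exposure. The human hepatoma line expresses hCAR and a CYP2B6-2.2kb reporter. Incubation medium contains 0.75 uM PK11195 (final).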

The target in experiment [3] is Nuclear receptor subfamily 1 group I member 3 (Homo sapiens) (UniProt Q14994). In words: qHTS assay to identify small molecule antagonists of the constitutive androstane receptor (CAR) signaling pathway (AID 1224838).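 Further: HepG2 cells stably expressing hCAR with CYP2B6 luciferase reporter stimulated by CITCO; nearly all actives have a fitted effect of over 40% in size.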 The gist of the method: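 Antagonism measured as luciferase signal (ONE-Glo, 30 min, room temperature) in CAR-stimulated cells: HepG2-CYP2B6-hCAR double-stable line exposed 24 hr at 37 C to compound in a 15-point series plus 50 nM CITCO.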
Sequence of Nuclear receptor subfamily 1 group I member 3 (Homo sapiens) (Q14994 whole entry, looked up): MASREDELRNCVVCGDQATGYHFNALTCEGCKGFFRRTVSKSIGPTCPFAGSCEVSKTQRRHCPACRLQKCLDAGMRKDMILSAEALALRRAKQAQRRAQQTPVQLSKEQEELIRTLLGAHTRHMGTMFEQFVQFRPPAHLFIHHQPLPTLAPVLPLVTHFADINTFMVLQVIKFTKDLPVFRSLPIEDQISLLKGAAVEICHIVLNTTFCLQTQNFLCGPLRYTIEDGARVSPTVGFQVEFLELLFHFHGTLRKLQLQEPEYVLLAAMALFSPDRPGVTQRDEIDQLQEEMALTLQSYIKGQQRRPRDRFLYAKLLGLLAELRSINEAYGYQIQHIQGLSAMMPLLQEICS

A short description of experiment [4]: qHTS assay to identify small molecule antagonists of the estrogen related receptor signaling pathway with the pleiotropic PPARgamma coactivator (PGC) from Tox21 10K library - cell viability counter screen (AID 1224840; active means well fitted cell-killing curve with a large enough effect in the repeat runs, not every such curve was filed as active; further: nearly all actives have a fitted effect of over 40% in size). The gist of the method: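 Counter-screen for cytotoxicity: after 17.5 h compound exposure at 37 C, CellTiter-Fluor reagent added to PGC/ERR cells for 30 min and fluorescence read. Cells were seeded at 2,000 per well 6 h before dosing.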

Experiment [5] in a line: qHTS assay to identify small molecule antagonists of the estrogen related receptor signaling pathway with the pleiotropic PPARgamma coactivator (PGC) from Tox21 10K library (AID 1224841; call rule not given here; further: actives are mostly falling curves and most rising ones were filed inactive; nearly all actives have a fitted effect of over 50% in size). The gist of the method: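 Luminescence (One-Glo, 30 min at room temperature) after 18 h compound treatment at 37 C of PGC/ERR reporter cells plated at 2,000 cells/well and settled 6 h beforehand.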

For experiment [6], the target named is Thyrotropin receptor (Homo sapiens) (UniProt P16473). Nature of the experiment: qHTS assay to identify small molecule agonists of the thyroid stimulating hormone receptor (TSHR) signaling pathway (AID 1224843; calls by dose curve; further: nearly all actives have a fitted effect of over 45% in size). The gist of the method: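 Compounds are titrated over 15 concentrations, in triplicate, onto TSHR-HEK293 cells seeded at 800/well. Plates sit 30 min at room temperature before cAMP-d2 and anti-cAMP cryptate are added; signal is read after a further hour.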
Sequence of Thyrotropin receptor (Homo sapiens) (P16473 whole entry, looked up): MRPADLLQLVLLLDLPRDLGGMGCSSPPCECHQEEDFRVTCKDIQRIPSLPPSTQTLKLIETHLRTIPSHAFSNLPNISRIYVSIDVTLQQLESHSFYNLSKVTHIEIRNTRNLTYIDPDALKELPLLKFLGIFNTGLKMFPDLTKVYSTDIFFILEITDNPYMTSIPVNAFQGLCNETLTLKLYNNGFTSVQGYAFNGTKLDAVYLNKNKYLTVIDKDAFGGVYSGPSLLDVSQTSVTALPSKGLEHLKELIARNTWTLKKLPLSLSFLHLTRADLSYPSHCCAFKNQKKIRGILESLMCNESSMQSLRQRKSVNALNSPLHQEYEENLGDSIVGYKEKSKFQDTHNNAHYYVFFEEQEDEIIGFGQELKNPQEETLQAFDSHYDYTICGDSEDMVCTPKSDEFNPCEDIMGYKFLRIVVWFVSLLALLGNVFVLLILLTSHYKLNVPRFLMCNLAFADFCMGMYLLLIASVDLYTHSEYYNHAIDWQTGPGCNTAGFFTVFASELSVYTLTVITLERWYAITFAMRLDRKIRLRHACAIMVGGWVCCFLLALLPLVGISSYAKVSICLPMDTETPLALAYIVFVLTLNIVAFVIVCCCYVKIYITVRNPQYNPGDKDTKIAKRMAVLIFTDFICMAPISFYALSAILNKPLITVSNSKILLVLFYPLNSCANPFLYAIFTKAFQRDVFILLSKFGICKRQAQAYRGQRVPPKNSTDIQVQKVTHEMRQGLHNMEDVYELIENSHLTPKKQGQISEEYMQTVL

Experiment [7] can be described thus: qHTS assay to identify small molecule agonists of the hypoxia (HIF-1) signaling pathway - cell viability counter screen (AID 1224844; calls by dose curve; further: nearly all actives have a fitted effect of over 50% in size). The gist of the method: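 Cytotoxicity measured by CellTiter-Glo ATP luminescence in the wells also read for beta-lactamase signal. Cells were HRE-bla ME-180 (2,000/well, 0.5% dialyzed FBS), exposed to compounds for 17 h at 37C.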

Experiment [8] can be described thus: qHTS assay to identify small molecule agonists of H2AX (AID 1224845; active means well fitted activation curve with a large enough effect in the signal ratio in the repeat runs, not every such curve was filed as active; the % refers to the signal ratio). The gist of the method:
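Wild-type CHO-K1 cells plated overnight, then exposed 3 hr at 37C to compounds at 15 concentrations (0.76% DMSO). Lysed, then HTRF anti-pH2AX(S139)-cryptate/anti-H2AX-d2 detection after 24 hr at room temperature; emissions 665 and 620 nm.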

The nature of experiment [9]: qHTS assay to identify small molecule agonists of the hypoxia (HIF-1) signaling pathway (AID 1224846; active means well fitted activation curve with a large enough effect in the signal ratio in the repeat runs, not every such curve was filed as active; the % refers to the signal ratio). The gist of the method: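 Compounds added to ME-180 cells carrying hypoxia-response-element beta-lactamase reporter (0.5% dialyzed FBS, 5 h preplating), 17 h at 37C; agonist activity detected by CCF4-AM B/G FRET read-out.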
Experiment [10] in a line: qHTS assay to identify small molecule agonists of H2AX - cell viability counter screen (AID 1224847; calls by dose curve; further: top concentration of the series differs between compounds; nearly all actives have a fitted effect of over 30% in size). The gist of the method:
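Viability of CHO-K1 (wild type) cells after 3 hr compound exposure was measured by CellTiter-Glo luminescence.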

The nature of experiment [11]: qHTS assay to identify small molecule antagonists of the estrogen related receptor (ERR) signaling pathway from Tox21 library (AID 1224848). Further: nearly all actives have a fitted effect of over 50% in size. The gist of the method: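 First, 2,000 ERR cells per well were plated and held 6 h at 37 C/5% CO2. Next, compounds in DMSO were pinned in and left 18 h at 37 C. Finally, ONE-Glo was added and luminescence read after 30 min at room temperature.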

A short description of experiment [12]: qHTS assay to identify small molecule agonists of the estrogen related receptor (ERR) signaling pathway from Tox21 library (AID 1224849; calls by dose curve; further: nearly all actives have a fitted effect of over 15% in size). The note with it: ERR reporter cell line, ONE-Glo luciferase, 18 h; at 92.4 µM (top of the series) unless noted. The gist of the method: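 Luminescent agonist read-out (One-Glo, 30-minute room-temperature incubation) following 18-hour compound treatment at 37 C of the ERR cell line, which had been plated 6 hours before dosing.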

Experiment [13] is described as follows: qHTS RealTime-Glo MT Cell Viability Assay in HepG2 cells - 24 hour (AID 1224867). Further: nearly all actives have a fitted effect of over 50% in size. The gist of the method:
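Compound treatment began 5 h after plating HepG2 cells (600/well) with NanoLuc luciferase and prosubstrate. Plates stayed at 37 C for 40 h; luminescence was captured at six time points, 0 h through 40 h.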

The nature of experiment [14]: qHTS RealTime-Glo MT Cell Viability Assay in HEK293 cells - 32 hour (AID 1224868). The gist of the method: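 Quantitative high-throughput screen of the Tox21 10K library in HEK293: cells and RealTime-Glo reagents plated together, compound added at 5 h, luminescence monitored through 40 h at 37 C.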
Experiment [15] in a line: A CellTox Green Cytotoxicity Assay to monitor cytotoxicity in HEK293 cells - 0 hour (AID 1224869). Further: nearly all actives have a fitted effect of over 50% in size. The gist of the method:
(§1)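 Fluorescence from a DNA-binding dye excluded by viable cells was measured repeatedly in the same HEK293 wells (600 cells/well) during continuous compound exposure at 37 C. Each assay gives one read point: 0, 8, 16, 24, 32 or 40 h.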

Experiment [16] can be described thus: qHTS RealTime-Glo MT Cell Viability Assay in HepG2 cells - 40 hour (AID 1224870). Further: nearly all actives have a fitted effect of over 50% in size. The gist of the method: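 HepG2 cells mixed with RealTime-Glo MT reagents (NanoLuc plus cell-permeant prosubstrate) were seeded at 600 cells/well, incubated 5 h at 37 C/5% CO2, then pinned with compounds in DMSO; nonlytic luminescence tracked viability during 40 h treatment.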

Experiment [17] in a line: A CellTox Green Cytotoxicity Assay to monitor cytotoxicity in HEK293 cells - 40 hour (AID 1224871). Further: nearly all actives have a fitted effect of over 45% in size. Further: potency means the concentration at half of the fitted maximal effect. The gist of the method:
as §1

Experiment [18] can be described thus: qHTS assay to identify small molecule antagonists of the constitutive androstane receptor (CAR) signaling pathway - cell viability counter screen (AID 1224837). Further: nearly all actives have a fitted effect of over 45% in size. The gist of the method: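 Cytotoxicity counter-screen: CellTiter-Fluor fluorescence after 23 h compound exposure (15-point qHTS) in double-stable HepG2-CYP2B6-hCAR cells, with 50 nM CITCO added.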
Experiment [19] has as its target Nuclear receptor subfamily 1 group I member 3 (Homo sapiens) (UniProt Q14994). Nature of the experiment: qHTS assay to identify small molecule agonists of the constitutive androstane receptor (CAR) signaling pathway (AID 1224839).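 Further: HepG2 cells stably carrying human CAR and a CYP2B6 luciferase reporter; nearly all actives have a fitted effect of over 15% in size.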 The gist of the method:
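Stable hCAR/CYP2B6-2.2kb HepG2 line in DMEM with 10% FBS; compounds (15 concentrations) and 0.75 uM PK11195 final, 24 h at 37 C/5% CO2, then ONE-Glo luminescence after 30 min.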

Potency, outcome and activity change, positive = activation data for nine compounds are collected here from PubChem BioAssay (Tox21).

Unmarked numbers belong to inactive results. Inconclusive results are not listed. Active and inactive are the calls of the source. Unless noted, the call rests on the fitted dose curve; in most records, active means well fitted curve in the direction sought with a large enough effect in the repeat runs; inconclusive means weak or mixed curves; inactive means no such curve, though single readings can be large; an effect the other way counts as inactive or inconclusive.
On the % scale 0 is the no-effect control and ±100 the full control effect.

Sequence of Luciferin 4-monooxygenase (Photinus pyralis) (P08659 whole entry, looked up): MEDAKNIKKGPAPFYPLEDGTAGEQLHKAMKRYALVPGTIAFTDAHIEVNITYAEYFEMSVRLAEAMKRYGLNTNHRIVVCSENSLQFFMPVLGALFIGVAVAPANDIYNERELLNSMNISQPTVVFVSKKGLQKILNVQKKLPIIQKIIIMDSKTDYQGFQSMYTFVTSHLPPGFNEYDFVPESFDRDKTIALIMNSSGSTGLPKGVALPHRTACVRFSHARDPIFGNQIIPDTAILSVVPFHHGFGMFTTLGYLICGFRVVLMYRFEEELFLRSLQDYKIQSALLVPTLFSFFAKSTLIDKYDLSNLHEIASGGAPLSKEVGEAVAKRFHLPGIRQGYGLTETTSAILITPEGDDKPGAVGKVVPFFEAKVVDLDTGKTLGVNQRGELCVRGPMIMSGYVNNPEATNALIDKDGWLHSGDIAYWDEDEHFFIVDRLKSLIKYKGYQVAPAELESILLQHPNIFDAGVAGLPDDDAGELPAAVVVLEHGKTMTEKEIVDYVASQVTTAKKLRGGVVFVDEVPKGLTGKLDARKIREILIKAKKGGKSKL

On to `CNC(=O)N(C)c1nc2ccccc2s1`, for which the Potency in experiment [1] is 35.6 µM (active). Moreover, the Potency result in experiment [2], in [3], in [4], in experiment [5], in [6] and in experiment [7] was “inactive” in each case. The Potency entry in experiment [8], in experiment [10], in experiment [11], in experiment [13], in experiment [14] and in experiment [15] was “inactive” in each case. In addition, the Potency entry in experiment [16] and in [17] was “inactive” throughout. Also, in experiment [9], the result was inactive. In experiment [12], the activity change, positive = activation is 89.8% (active).
Turning to `CC(C)CC#N`, the Potency entry in [1], in experiment [2], in experiment [18], in experiment [4], in experiment [7] and in experiment [8] was “inactive” each time. The Potency result in [10], in experiment [13], in [15], in experiment [16] and in experiment [17] was “inactive” in each case. Besides, the call in experiment [9] was inactive.
`O=C1OC(c2ccc(O)c(S(=O)(=O)O)c2)(c2ccc(O)c(S(=O)(=O)O)c2)c2c(Br)c(Br)c(Br)c(Br)c21`: the Potency result in [1], in experiment [2], in experiment [18], in experiment [4], in experiment [6] and in [7] was “inactive” each time. Moreover, the Potency entry in experiment [8], in experiment [10], in experiment [13], in experiment [14], in [15] and in [16] was “inactive” throughout. Also, the Potency result in [17] was “inactive”. Also, the compound was classed as inactive in experiment [9].
Turning to `COc1ncc(F)c2nc(S(=O)(=O)Nc3c(F)cccc3F)nn12`, the Potency result in experiment [1], in [2], in experiment [3], in experiment [19], in experiment [4] and in [6] was “inactive” throughout. For the same compound, the Potency entry in experiment [7], in experiment [8], in experiment [10], in [13], in experiment [14] and in experiment [15] was “inactive” in each case. The Potency entry in experiment [16] is “inactive”. Besides, in experiment [9], the result was inactive. In addition, the Potency in experiment [17] is 13.9 µM (active).
In the case of `c1cc2c(c(N3CCNCC3)c1)OCCO2`, the Potency result in experiment [1], in experiment [2], in [18], in experiment [4], in experiment [6] and in experiment [7] was “inactive” in each case. The Potency result in experiment [10], in [13], in [14], in experiment [15], in experiment [16] and in [17] was “inactive” each time. Moreover, the compound was classed as inactive in experiment [9].
With `CNC(=O)O/N=C(\C)SC`, the Potency entry in experiment [1], in [2], in experiment [18], in [4], in [6] and in experiment [7] was “inactive” throughout. Further, the Potency result in [8], in experiment [10], in [13], in [14], in experiment [15] and in experiment [16] was “inactive” throughout. Besides, the Potency result in experiment [17] was “inactive”. In addition, in experiment [9], the result was inactive.
For `Nc1ccccc1Cl`, the Potency result in experiment [1], in experiment [2], in experiment [3], in [19], in experiment [4] and in [6] was “inactive” throughout. Also, the Potency result in experiment [7], in [8], in experiment [10], in experiment [13], in experiment [14] and in experiment [15] was “inactive” each time. Besides, the Potency result in experiment [16] and in [17] was “inactive” in each case. Moreover, the compound was called inactive in experiment [9].
As for `Cc1nc(N)nc(N)n1`, the Potency result in experiment [1], in [2], in [3], in experiment [19], in experiment [4] and in experiment [6] was “inactive” each time. Moreover, the Potency result in experiment [7], in experiment [8], in [10], in experiment [13], in [14] and in experiment [15] was “inactive” each time. For the same compound, the Potency entry in experiment [16] and in [17] was “inactive” throughout. The compound was called inactive in experiment [9].
As to `O=C(NCO)NCO`, the Potency entry in experiment [1], in [2], in experiment [3], in experiment [19], in experiment [4] and in experiment [7] was “inactive” each time. In addition, the Potency result in experiment [8], in [10], in experiment [13], in experiment [14], in experiment [15] and in experiment [16] was “inactive” each time. The Potency result in [17] is “inactive”. Further, in experiment [9], the compound was called inactive.
